# Columns and labels:
# ETS1 [1] = target: T1, ETS1 (UniProt P14921); assay: ETS1 binding intensity (PBM fluorescence), ETS1 alone (arbitrary fluorescence units); higher = stronger binding; conditions: ETS1 concentration 1 nM; RUNX1 concentration 0 nM
# T1 sequence: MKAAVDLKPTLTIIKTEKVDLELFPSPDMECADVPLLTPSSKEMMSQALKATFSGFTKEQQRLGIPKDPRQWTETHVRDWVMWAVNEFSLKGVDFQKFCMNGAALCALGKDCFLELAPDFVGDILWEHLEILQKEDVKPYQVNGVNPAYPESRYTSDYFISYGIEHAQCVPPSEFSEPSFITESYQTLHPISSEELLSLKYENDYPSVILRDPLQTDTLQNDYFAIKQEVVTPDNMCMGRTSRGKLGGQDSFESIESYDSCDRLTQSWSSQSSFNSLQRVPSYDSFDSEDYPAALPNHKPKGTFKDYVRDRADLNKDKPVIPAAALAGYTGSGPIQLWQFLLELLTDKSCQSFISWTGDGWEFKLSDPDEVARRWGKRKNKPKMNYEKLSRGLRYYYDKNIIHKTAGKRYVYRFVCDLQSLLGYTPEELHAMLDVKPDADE
# ETS1 [2] = target: T1, ETS1; assay: ETS1 binding intensity (PBM fluorescence) in presence of RUNX1, normalised to ETS1-only experiment (arbitrary fluorescence units); higher = stronger binding; conditions: ETS1 concentration 1 nM; RUNX1 concentration 25 nM
Sequence,ETS1 binding intensity (ETS1 [1]),ETS1 binding intensity (ETS1 [2])
GAGGAAAAAGGAAACAGAAACTCCGCAACTTGCGCC,503,411
CAGAGGAGGAAGAGGAAGCCACAGCGATAGGGTCAC,522,520
CGAGCTCGCAAGAGGAAACCGCGGCGCGGAGGCAGC,681,1130
GCCTGCGCTCTTTCCGGTAGCCACAGCCTCGTCTAA,1290,1220
CTCCCCCAGCACATCCTCTGCCACCGCTGCCTTTCC,579,361
CTGGCAGGCCTCACTTCCTCACCACATGGCCCTCCC,543,640
GCACCGTGGCACTTCCGCGAGCGCCGCAGGCCCTGC,461,360
CCACTCCAGGAAACTCCTCCAGGTGAGCCCACAACT,500,474
GCACCGTCCCAGCATCCGGACACCACAGCGGCCCTT,602,530
CTGAAGGCTGGGGAGGAAGTGACCGCCCTCATATGC,2120,2330
CCTCTCAACAGCATTTCCTGGTGGTCAGATATCTGA,580,587
GAACACGGAAACACTGAGCTTTTACTTTGACCACAC,572,440
CAAAGGGGAACGAGGAAACCGCCAGGGGCGGGGCGG,485,475
GCTACGGGTTCCCCGGATGGAGCCGCAGTCCGGCCG,858,715
ACCAAACGTCACATCCGCGGTGCTGCTGTAATCCCA,470,389
CCCGCTTCCGCGTTTTACTCGGTGCCCGCAGCGCCG,445,389
GCACGCGCCGGGCGGAACCCACAGGCCTGGAAGCGA,537,803
TCTGAGAATGCAGGATATGTGTGTGGTCTCTAGTCA,1240,1510
TCTTTTTATTTCCTGTGCAGTCTCGCCCACAGCACT,1070,1030
CTACATGTTTCACAGGAAGGTGGTCACCAGGAGGCA,782,821
AGCGGATTCCGGACATAACAATCTACAGCGGTCTTA,444,417
AGAACAGGATGTTCTGAGTACAGCATGAACCTCAAA,1280,1210
GGCCGGAAAGGGTCTTGAGAGGAGGTGGTTGCCTTA,633,519
CCATTTCCTGATTCTAATGTTCATCAACCACTTTTG,504,397
ATGACTTAGCAACATCCTGACAACCACTACATTGTC,476,420

Sequence,ETS1 binding intensity (ETS1 [1]),ETS1 binding intensity (ETS1 [2])
TGTTGCACATGTTCAGGATGTGGTAGACAGCTTTCA,1410,3040
TGCCCCCTCCCCCTTCCGCTGTGGCCACCGGCTTTG,764,780
AGAATTACCAGGAAGCCGAGCGCTGCGGGCTAGCGG,518,631
ATACATACAGGATGACATTTGTCCTGTGGGCACCAG,495,515
ATTCTGCATCCTGTGCTCTTTCCATGAGACCACAAA,448,754
ACCCTCTTTCCGGTGGAAAGCTGCGGCCTCCCAGAG,464,380
TGGCCAGGAAGCCACTCGATTGCCGGCGCCCGCAGC,415,458
TCTGGGCTGACTTCCTGGCTTCGTCCCACAACTTCA,668,617
TGCGCCAGCCTTCCTGTCGTGGTCACCGGTGGCAGC,446,400
GTCCCCTCCCCAGGATGTGGCCACCCGCTAGAGCAT,1030,1560
GCAAGGTGGAGAGGAGGATGTGGCTTACCAGCAATT,1280,1990
GCAGGAAATGACGTCAGACCTCACTGCGGGTCTGAG,853,1010
CAACAAGAGGAAATCAGAAACACTGAAGCCACAGCT,420,463
GCTCTGGCGGAAGATGTCCCTGCGGTGCAGCTGCCG,397,465
GCAGAAGGAAGTGTGGCTTGGCGCGGTGGCTCACAC,475,405
GAAACTTCTCAAGGAAATAGCTGTGGTAAACAATAC,725,1730
GCCACACCCCCTTCCTGTTGTGTGTGGGGATTCATG,744,696
TAGGTTAGAATAAGAGGAAACCTCAAACCAGAACCC,579,991
GTGCAGGCCGGAAGGAAAAGGGTTGTGGGGCTCATT,1180,1420
CTGTCCACATAAGGAAGTTGGGACCACAAGGTCTTT,870,1350
GCTCGCGTCATCCTGCAGCGCCGACACCACAGACAC,501,505
CCTCCCGGCTTCCGTTCCTTGACCACCTCCTTCTCG,560,501
GCATTTCTCAGAAAAGGAAGCGGTTGTGCCGGGAGG,1530,2100
AACACTATTTCCTTTCTTGCTGCCCACATTTTAACA,520,447
